Most compounds without a hit are left out; they make up all but 7.3% or so of the library.
Vaccinia mCherry – inhibitors of vaccinia virus infection (mCherry reporter signal) | Potency, µM (highest dose often 36.5 µM), most hits filed as inhibitors | 310,000 tested, 0.63% active | AID 720579 | Vaccinia virus mCherry reporter infection, fluorescence; calls by dose curve; tested in A549 cells; also: nearly all actives have a fitted effect of over 35% in size
FMDV antiviral – blocks foot and mouth disease virus; FMDV antiviral cell-based qHTS; Potency, µM (doses to about 57.9 µM), actives largely listed as inhibitors; 410,000 tested, 1.2% active; calls by dose curve; tested in HEK293T cells; also: read-out not given here; nearly all actives have a fitted effect of over 45% in size
HCV inhibitor – blocks hepatitis C virus; Potency, µM (series often up to 41.8 µM), actives largely listed as inhibitors; 340,000 tested, 3.4% active; Huh7.5.1 HCVcc-Cre infection, luciferase reporter, 44 h; AID 651820; active = well fitted inhibition curve with a large enough effect; inconclusive = small, poorly fitted or top-dose-only effect, or another doubt; inactive = no such curve, though single readings can be large or run the other way
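Reporter virus HCVcc-Cre (~0.5 moi) infects cells exposed to compound; seeding density 1,000 cells/well with 4 h settling beforehand. Luminescence, 15 sec read, taken 44 h post-infection following a 15 min RT substrate incubation.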
HCMV antiviral – inhibitors of human cytomegalovirus | HFF cells, HCMV-luciferase reporter, 72 h; stronger effect = lower value | activity change, negative = inhibition, % at 57.5 µM | 410,000 tested, 4.5% active; in the data active = activity change below about -60%; inconclusive = no clear call, values can overlap the other calls; inactive = above about -39%
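After 16 h attachment at 37C, HFF cells received test compound and HCMV-luciferase (1 PFU/cell); reporter luminescence read 72 h later, data normalized against buffer-only and known inhibitor Salinomycin.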
VACV Venus inh – inhibitors of vaccinia virus (Venus reporter); Vaccinia virus Venus reporter expression, fluorescence; Potency, µM (titrated, usually from 36.5 µM), actives largely listed as inhibitors; 330,000 tested, 0.46% active; calls by dose curve; tested in A549 cells; also: nearly all actives have a fitted effect of over 30% in size
Hits are given with their value; . = inactive; ? = inconclusive; / = no result given; ! = not active in a repeat; [ ] = remark or other dose.

SMILES | Vaccinia mCherry | FMDV antiviral | HCV inhibitor | HCMV antiviral | VACV Venus inh
CN(C)S(=O)(=O)c1ccc(C(=O)NCCSc2c(-c3ccc(Cl)cc3)[nH]c3ccccc23)cc1 | . | ? | / | . | .
COCCCNCCCCOc1ccc(Br)cc1C | . | . | 11µM | . | .
C=CCNC(=S)/N=c1/ccccn1CCC | / | . | . | -107.1 | /
C#CCN(C[C@@H]1[C@@H](OC(=O)NCCCCCC)[C@@H](OC(=O)NCCCCCC)Cn2c(=O)ccc(=O)n21)S(=O)(=O)c1ccc(C)cc1 | ? | 13µM | / | -104 | 5.6µM
O=C(N/N=C/c1cccs1)c1cccc(NC(=O)c2ccc(Cl)cc2)c1 | / | / | . | -97.1 | /
CCN(CC)C(=O)C1=C(C)N(Cc2ccc(OC)cc2)C(=O)C(CC(=O)NCCc2ccccn2)C1 (configuration not stated) | . | . | / | . | .
CCN(CC)c1ccc(NC(=O)c2cnccn2)cc1S(=O)(=O)Nc1ccc(OC)cc1 | . | . | 8.9µM | . | ?
CNC(=O)c1cc(Oc2ccc(NC(=O)Nc3ccc(Cl)c(C(F)(F)F)c3)cc2)ccn1 | ? | 20µM | 11.2µM | -99.9 | 10µM
COc1ccccc1CNS(=O)(=O)c1ccc(N2CCCC2)cc1Br | . | . | 11µM | . | .
COC(=O)c1c(C)[nH]c(O)c1C=Nc1ccc(C(C)C)cc1 | . | . | . | . | .
O=C(Nc1nc(-c2ccc3ccccc3c2)cs1)C1CCN(S(=O)(=O)c2cccs2)CC1 | . | ? | ? | -75 | .
CCc1c(C)nc(SCC(N)=O)c(C#N)c1C | . | / | . | -63.9 | .
Cc1ccc(NC(=O)CSC2=C(C#N)C(c3ccc4c(c3)OCO4)CC(=O)N2)cc1C (configuration not stated) | / | . | ? | ? | /
C[C@@H]1CN([C@H](C)CO)C(=O)c2cc(NS(=O)(=O)c3ccccc3)ccc2O[C@@H](C)CCCCO[C@@H]1CN(C)Cc1ccccc1 | / | / | / | . | /
Cc1nc(-c2ccncc2)sc1C(=O)Nc1ccc(Br)cc1 | . | . | . | -72 | .
CCCN1C(C(=O)c2ccccc2)=C(OC(=O)c2ccc(OC)cc2)c2ccccc2S1(=O)=O | ? | . | / | ? | .
N#Cc1ccc(CSc2nnc(-c3ccncc3)o2)cc1 | . | . | . | ? | ?
Cc1cc(C)n(Cc2ccc(C(=O)N/N=C/c3ccc(-c4ccc([N+](=O)[O-])cc4)o3)o2)n1 | . | . | ? | -64.2 | .
Cc1ccc(NC(=O)CN2C(=O)CN=C(c3ccccc3)c3ccccc32)cc1Cl | . | . | / | . | .
C[C@@H]1CCCCO[C@@H](CN(C)Cc2ccc3c(c2)OCO3)[C@@H](C)CN([C@H](C)CO)C(=O)c2cc(NS(=O)(=O)c3ccccc3)ccc2O1 | . | ? | / | -69 | ?
CCOc1ccc(N2C(=O)C(=O)/C(=C(/O)c3ccccc3)C2c2ccccc2[N+](=O)[O-])cc1 (configuration not stated) | . | . | . | -73.0 | .
O=C(NCCc1ccccc1)c1ccc(CSc2nc3ccncc3n2Cc2ccccc2F)cc1 | . | . | / | . | .
CS(=O)(=O)c1ccc(Cl)c(C(=O)Nc2ccc3nc(N4CCOCC4)sc3c2)c1 | / | . | . | . | /
CC(=O)c1ccc2cccc3c2c1N=CN3C | . | / | . | -63 | .
Fc1ccccc1N1CCN(c2ncnc3c2nc2n3CCCC2)CC1 | . | ? | / | -63 | .
SMILES | Vaccinia mCherry | FMDV antiviral | HCV inhibitor | HCMV antiviral | VACV Venus inh
O=C(Cc1ccccc1)NN=Cc1ccccc1 | . | . | . | . | .
CC(=O)Nc1ccc(NC(=O)c2cccc3c2-c2ccccc2C3=O)cc1 | . | . | . | . | .
O=C(O)c1cccc(C(=O)O)c1S(=O)Cc1ccccc1 (configuration not stated) | / | / | / | -66.0 | /
COC/C=C/C1=CC2=CC(=O)C(C)(OC(=O)c3cnc4ccccc4n3)C(=O)C2=CN1Cc1ccccc1 (configuration not stated) | . | 14µM | . | . | ?
c1ccc(-c2nc(-n3nc4ccccc4n3)nc3ccccc23)cc1 | / | . | 14µM | . | .
Cc1cccc(N2CCN(C(=O)c3ccc4c(c3)N(Cc3cccc(Cl)c3)C(=O)c3ccccc3S4=O)CC2C)c1 (configuration not stated) | . | . | / | -67.2 | .
CCCCCCSc1cc(-c2nc3cnccn3c2NCc2ccccc2)ccc1OC | ? | . | . | / | .

Screening data as filed in PubChem BioAssay.
